From PMC4336329 (PLoS ONE, 2015)
Out of some 310,000 compounds screened, about 14,000 (4.5%) showed an effect of 50% or more. Effects have a minus sign here. The full list was thinned out, with strong results kept by preference.

molecular target: human ether-à-go-go-related gene (hERG) potassium channel (human, UniProt Q12809); assay: primary screen, population patch clamp on CHO cells stably expressing hERG; higher = less effect of the substance
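Further: peak tail current of the secondary pulse compared with the same well before compound.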

human ether-à-go-go-related gene (hERG) potassium channel, sequence (Q12809 whole entry, looked up): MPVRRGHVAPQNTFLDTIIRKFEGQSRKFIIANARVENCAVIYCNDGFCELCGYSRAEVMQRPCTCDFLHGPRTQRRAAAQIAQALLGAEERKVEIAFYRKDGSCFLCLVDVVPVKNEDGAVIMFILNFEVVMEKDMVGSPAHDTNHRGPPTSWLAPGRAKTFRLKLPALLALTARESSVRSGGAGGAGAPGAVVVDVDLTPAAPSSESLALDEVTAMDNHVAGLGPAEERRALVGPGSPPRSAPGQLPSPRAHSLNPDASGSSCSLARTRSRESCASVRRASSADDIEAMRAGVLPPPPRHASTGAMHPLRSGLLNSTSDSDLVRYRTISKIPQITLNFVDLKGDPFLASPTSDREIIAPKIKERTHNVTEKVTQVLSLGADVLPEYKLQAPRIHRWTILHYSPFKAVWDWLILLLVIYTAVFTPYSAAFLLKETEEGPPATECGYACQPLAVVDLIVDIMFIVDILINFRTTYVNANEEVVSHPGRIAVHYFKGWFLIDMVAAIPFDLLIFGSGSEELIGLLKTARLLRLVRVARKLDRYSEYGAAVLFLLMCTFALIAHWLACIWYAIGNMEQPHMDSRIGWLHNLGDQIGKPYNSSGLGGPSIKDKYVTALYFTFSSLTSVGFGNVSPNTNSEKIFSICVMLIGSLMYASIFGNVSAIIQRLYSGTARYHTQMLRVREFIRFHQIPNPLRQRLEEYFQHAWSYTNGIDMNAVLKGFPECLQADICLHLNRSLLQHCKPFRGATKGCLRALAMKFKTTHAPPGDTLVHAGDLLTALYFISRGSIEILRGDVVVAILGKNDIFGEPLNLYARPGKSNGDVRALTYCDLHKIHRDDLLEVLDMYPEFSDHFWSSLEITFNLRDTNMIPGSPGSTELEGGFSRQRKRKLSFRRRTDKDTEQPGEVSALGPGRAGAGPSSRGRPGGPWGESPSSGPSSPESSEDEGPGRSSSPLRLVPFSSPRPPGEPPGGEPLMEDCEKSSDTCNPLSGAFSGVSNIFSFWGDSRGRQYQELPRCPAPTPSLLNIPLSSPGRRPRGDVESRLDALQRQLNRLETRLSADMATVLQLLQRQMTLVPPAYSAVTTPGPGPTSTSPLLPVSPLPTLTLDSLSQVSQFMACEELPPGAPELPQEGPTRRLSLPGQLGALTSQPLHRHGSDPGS

Compound	hERG current change (%, negative = inhibition) at 10uM
Cc1oc2c(C)c3oc(=O)c(CCC(=O)NCCCn4ccnc4)c(C)c3cc2c1C	-35.9%
CC(=O)N1CCC(C(=O)c2ccc(Cl)cc2)CC1	-0.317%
CC(C)Oc1ccc(CNC(=O)CC(c2ccccc2)c2cc(Cl)ccc2O)cc1 (centres unmarked)	11.8%
COc1ccc(-n2nc3c(N4CCC(C(=O)NC5CCCCC5)CC4)nnc(C)c3c2C)cc1	-5.39%
COc1ccc(C(=O)Nc2ccccc2N2CCN(C(=O)C(C)C)CC2)cc1Cl	-30.9%
O=C(CSCc1ccc(Cl)cc1)Nc1nccs1	6.08%
O=C1CC(c2ccccc2)CC(O)=C1C=NCCN1CCOCC1 (centres unmarked)	-0.797%
Cc1ccc(CO/N=C/C2=C(Cl)c3ccccc3CC2)cc1	16.8%
COC(=O)c1ccccc1C(=O)N(Cc1cccnc1)CC1CCCN(C2CCCCC2)C1 (centres unmarked)	-40%
O=C(Nc1ccc2c(c1)OCO2)c1cc(-c2ccccc2Cl)on1	15.3%
Cc1ccc(C)c(N2CCN(C(=O)c3ccc(CS(=O)Cc4cccc(Cl)c4)o3)CC2)c1 (centres unmarked)	-6.6%
Cc1ccc(C)c(N2CCN(CCCNC(=O)CCC(=O)N3CCOc4ccc(Cl)cc43)CC2)c1	-55.9%
CCCn1nc(C(=O)NC2CC2)c2ccccc2c1=O	-19.8%
CCn1c(SCC(=O)Nc2nncs2)nnc1-c1ccco1	17.2%
Cc1cc(Cl)c(OCCOCCN2CCN(C)CC2)c(Br)c1.O=C(O)C(=O)O	-9.48%
CCOc1cc(CNc2ccc3[nH]c(=O)[nH]c3c2)ccc1OCC(=O)NC(C)(C)C	12.4%
O=C(NCC(c1ccco1)N1CCc2ccccc2C1)c1ccccc1Br (centres unmarked)	-37.5%
O=C(Nc1cccc(F)c1)c1cc(S(=O)(=O)N2CCOCC2)ccc1N1CCCC1	-34.2%
CCCn1c(=O)n(C)c(=O)c2c(SCC(=O)NC34CC5CC(CC(C5)C3)C4)nc(CC(C)C)nc21	8.5%
CC1CCCCN1CCNC(=O)c1ccc2c(=O)n(Cc3ccc(Cl)cc3)c(=S)[nH]c2c1 (centres unmarked)	-50.9%

Compound	hERG current change (%, negative = inhibition) at 10uM
CCN1CCc2c(OCC(=O)N3CCCCC3)cccc2C1=O	5.33%
CCOc1ccc(N2C(=O)Nc3ccc(Br)cc3C2(O)C(=O)NC(C)C)cc1 (centres unmarked)	8.92%
COc1ccc(NC(=S)N(CCCN2CCCC2)Cc2ccco2)cc1	-39.4%
Cc1cccc(-n2nc([N+](=O)[O-])c(=NC3CCN(Cc4ccccc4)CC3)n2O)c1	-66.8%
COc1ccc(C(=O)Nc2nc(N)n(-c3ccccc3)n2)cc1	-11.4%
O=C(NCc1ccc(F)cc1)C1CC(=O)N(Cc2ccco2)C1 (centres unmarked)	-17%
O=C(CN1CCN(c2ccc(F)cc2)CC1)Nc1ccc(F)c(F)c1	-27.8%
Cl.OCCNc1nc(Nc2ccc(Br)cc2)nc2ccccc12	-36.3%
CCOC(=O)c1[nH]c2ccc(OC)cc2c1NC(=O)CCN1CCc2ccccc2C1	-59.5%
CCCCCCNc1cc(C)oc(=O)c1C(C)=O	-34.2%
O=C(CNC(=O)c1ccco1)NCC(=O)OCc1ccc(C(=O)Oc2ccc(Cl)cc2)cc1	9.73%
C=CCn1c(SCn2nnc3ccccc3c2=O)nnc1C1CCCCC1	-14.1%
COc1ccc(Cl)cc1S(=O)(=O)N1CCC(C(=O)NC2CCCC2)CC1	-21.2%
O=C1Nc2cc(C(=O)NCC3CCCO3)ccc2S/C1=C/c1ccccc1F (centres unmarked)	-4.84%
O=C(NCC(c1ccco1)N1CCCC1)c1ccc(Cl)c(S(=O)(=O)N2CCc3ccccc32)c1 (centres unmarked)	-51%
O=c1cc(CN2CCN(S(=O)(=O)c3ccccc3[N+](=O)[O-])CC2)nc2sccn12	-53.7%
CN(CC(O)COc1ccc(S(=O)(=O)N2CCOCC2)cc1)C1CCCCC1 (centres unmarked)	-6.74%
COc1ccc(C(=O)COC(=O)CNC(=O)C2CCCCC2)c(OC)c1	-11%
CC(=C1C(=O)c2ccccc2C1=O)N1CCN(Cc2ccccc2)CC1	-26.6%
O=C(c1ccc([N+](=O)[O-])o1)N1CCN(Cc2ccccc2)CC1	2.99%

Compound	hERG current change (%, negative = inhibition) at 10uM
COc1cccc(C(=O)N2CCC(N3CC(C)OC(C)C3)CC2)c1.O=C(O)C(=O)O (centres unmarked)	14.4%
Cc1cc(-c2ccc(C)c(S(=O)(=O)NCCCN3CCN(c4ccccc4F)CC3)c2)on1	10.3%
C=CCNC(=S)N1CCN(CCN=CC2=C(O)CC(c3ccc(Cl)cc3)CC2=O)CC1 (centres unmarked)	-66.4%
CCN1CCN(C(C(=O)NC2CCCC2)c2cc3c(cc2[N+](=O)[O-])OCO3)CC1 (centres unmarked)	-1.51%
Clc1ccc(-c2noc(/C=C/c3ccccc3)n2)cc1	18.2%
O=C(NC1CCN(Cc2ccccc2)CC1)C1CCCN(c2nnc(-n3cccc3)s2)C1 (centres unmarked)	-69.8%
CSc1ccc(CN2CCN(Cc3ccccc3)C(CCO)C2)cc1 (centres unmarked)	-56.8%
O=C(NC1CC1)c1sccc1-n1cccc1	8.56%
COc1cccc(CNC(=O)CCC2CCCN(C(=O)c3cc(C)on3)C2)c1 (centres unmarked)	5.3%
O=C(c1cccs1)N1CCN(c2nc3ccc([N+](=O)[O-])cc3s2)CC1	-7.47%
COc1ccc(C(=O)OCc2cc(=O)n3c(C)csc3n2)cc1F	-2.77%
O=C(NC1CCCCC1)C1CC(=O)N(CCc2ccccc2)C1 (centres unmarked)	-7.01%
CN(C)CC(c1ccccc1)c1ccccc1.Cl	5.32%
CCc1ccc(OCC(=O)N/N=C(\C)c2ccc(-n3ccnc3)cc2)cc1	-71.8%
COc1ccc(C(=O)N/C(=C\c2cn(S(=O)(=O)N(C)C)c3ccccc23)C(=O)N2CCOCC2)cc1	-47%
Nn1c(SCc2ccc([N+](=O)[O-])cc2)nc2ccccc2c1=O	17.8%
CCOc1ccc(S(=O)(=O)NCC(c2ccc3c(c2)OCO3)N2CCN(C)CC2)cc1 (centres unmarked)	-59.2%
CC(C)(C)C(=O)Oc1cccc(Nc2ncnc3ccccc23)c1	9.76%
Cc1ccccc1-n1nc(C)c2c(C(=O)NN)cc(-c3ccncc3)nc21	38.5%
